ERK EGF inh: inhibitors of EGF-stimulated ERK signaling pathway; HEK293-V1b, EGF-stimulated phospho-ERK AlphaScreen; Potency, µM (doses to about 11.5 µM), for the others: at the top dose activity change, negative = inhibition, usual class: inhibitors; 130,000 tested, 0.41% active; AID 1454; active means well fitted inhibition curve with a large enough effect;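 further: plate controls were stimulated vehicle wells for no effect and unstimulated vehicle basal for full effect; nearly all actives have a fitted effect of over 55% in size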
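EGF-stimulated (25 nM, 5 min) phospho-ERK in HEK293 cells stably expressing V1b, cells pretreated 30 min with compound at 37C. Homogeneous AlphaScreen read on lysates.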
The depositor's hits bear a star; ! = repeats disagree; [ ] = dose if it differs, or a comment. This is one part of a sample in which hits are shown more often than they occur. Potency means the concentration at half of the fitted maximal effect.

SMILES | ERK EGF inh
CN(C)C(=O)c1ccc(-c2ccc3ncnc(NCc4cccnc4)c3c2)cc1 | 29.0%
COc1cc2ncnc(NCCCN3CCOCC3)c2cc1OC | 13.9%[57.5 µM]
COC(=O)c1cc(C(=O)OCC(=O)N2c3ccccc3NC(=O)C2(C)C)cc([N+](=O)[O-])c1 | -0.9%
Cc1[nH]c2ccccc2c1N=Nc1ccc(F)cc1 | 2.1%
COc1cccc2sc(NN)nc12 | -0.4%
CCc1ccc2oc(=O)cc(CN3CCC(C)CC3)c2c1 | -6.7%[57.5 µM]
Cc1ccc(N2CCOCC2)c2c1C(=O)c1ccccc1C2=O | 16.6%
O=C1/C(=C/c2ccncc2)SC(=S)N1Nc1ccccc1 | -2.7%[57.5 µM]
COc1c(-c2coc3cc4c(cc3c2=O)CC(O)C(C)(C)O4)ccc2c1C=CC(C)(C)O2 (stereo not given) | 12.6µM*
CCN1C(=O)c2ccc(C(=O)Nc3ncc(C)s3)cc2C1=O | -6.4%
COc1cccc(Nc2nc3ccc(OC)cc3s2)c1 | 5.9%
COc1cccc([C@@H]2Oc3ccc(Br)cc3C(=O)[C@H]2OC(=O)N[C@H](C)C2CCCCC2)c1 | -2.2%
C/C(=N/NC(=O)CNC(=O)Cc1ccc(Cl)cc1)c1ccco1 | -7.6%[57.5 µM]
Cc1ccccc1NC(=S)NCC1CCN(C(C)c2ccccc2)C1 (stereo not given) | 7.6%[57.5 µM]
Cc1c2cc(O)c(=O)cc-2oc2cc(O)c(O)cc12 | 1.0%[57.5 µM]
CC1=C(/C=C/C(C)=C/C=C/C(C)=C/C=C/C=C(C)/C=C/C=C(C)/C=C/C2=C(C)C(=O)CCC2(C)C)C(C)(C)CCC1=O | 24.7%
CN1/C(=C\C(=O)Nc2cccc(Cl)c2)C(C)(C)c2ccccc21 | 7.7%
NS(=O)(=O)c1ccc(CCNC(=O)Cc2ccc(S(=O)(=O)N3CCCC3)s2)cc1 | 3.6%[57.5 µM]
COC(=O)c1cc(-c2c(C)oc3cc(O)ccc3c2=O)c(C)o1 | 10.3%
Clc1cccc(Nc2nnc(-c3ccccc3)c3ccccc23)c1 | -4.5%
COc1ccccc1NC(=O)NCCCl | 7.3%
O=c1cc(O)c2ccc(O)cc2o1 | -8.8%[57.5 µM]
O=C1C=C(Nc2ccccc2)C(=O)c2ccccc21 | 25.1µM*
CC1=NN(CCC#N)C(=O)/C1=C/c1ccc(N(C)C)cc1 | -3.1%
CCCCn1c(CNC(=O)C23CC4CC(CC(C4)C2)C3)nnc1SC(C)CC (stereo not given) | 2.6%
SMILES | ERK EGF inh
Cc1cccc(Nc2ncnc3nc[nH]c23)c1 | 28.2µM*
Cc1cc(N/N=C/c2ccccc2O)nc(-c2ccccc2O)n1 | -1.3%
Cn1cccc1C(=O)NC(=O)COC(=O)c1cc([N+](=O)[O-])ccc1Cl | 0.4%
CCCN(C(=O)CSc1nc2c(cnn2-c2ccccc2)c(=O)[nH]1)C1CCS(=O)(=O)C1 (stereo not given) | 1.7%
CN(C)c1ccnc(Nc2ccccc2)c1C#N | 6.9%[57.5 µM]
CC(=O)N(c1ccccc1C)C1CCCC1 | 8.2%
O=C1/C(=C/c2ccc(O)c(O)c2)SC(=S)N1Nc1ccccc1 | 12.6µM*
CN(C)CCOC(c1ccccc1)c1ccccc1 (tested in a mixture with another compound) | 14.4%[57.5 µM]
O=C(Nc1nc2ccsc2c(=O)s1)c1ccco1 | 7.9%[57.5 µM]
Clc1ccccc1CNc1ncnc2nc[nH]c12 | 0.1%
COc1ccccc1NC(=S)N1CCNC(=O)C1CC(=O)Nc1cccc(C)c1 (stereo not given) | 1.7%[57.5 µM]
O=C(N/N=C/c1ccc([N+](=O)[O-])o1)C(O)c1ccccc1 (stereo not given) | 0.8%[57.5 µM]
O=S(=O)(O)c1ccc(N=Nc2ccccc2)cc1 | -2.5%[57.5 µM]
O=C1CC(c2cccc(Cl)c2)CC(O)=C1C=Nc1cccc(Cl)c1 (stereo not given) | -3.6%
O=C(O)c1ccc(/C=C2\SC(=S)N(Nc3ccccc3)C2=O)cc1 | -11.4%[57.5 µM]
COc1cc(-c2nc(-c3ccccc3)c(-c3cc([N+](=O)[O-])ccc3C)[nH]2)cc(OC)c1OC | -6.1%
CC1=NN(c2ccccc2)C(=O)/C1=C\c1ccc(Br)s1 | 28.2µM*
NC(=O)COC(=O)c1cc(Cl)cc(Cl)c1N | -2.6%
CCCN1C=CC(=CC=C(C#N)C#N)C=C1 | 28.2%[57.5 µM]
Cc1cc(N(C)C)ccc1N=Nc1ccc2ncccc2c1 | 20µM*
Oc1ccc(Nc2ncnc3scc(-c4ccccc4)c23)cc1 | 22.4µM*
CCCCC(=O)NC(=S)Nc1ccccc1N1CCCCC1 | 4.6%
CC1=NN(c2ccccc2)C(=O)/C1=C/c1cccs1 | 4.6%
O=C1C=C(O)c2cccc(O)c2C1=O | -16.1%[57.5 µM]
Cc1ccc(Nc2c([N+](=O)[O-])c(=O)oc3ccccc23)cc1 | 5.4%
SMILES | ERK EGF inh
CCN1C(=O)/C(=C/C2=Cc3ccccc3OC2C)SC1=S (stereo not given) | 15.8µM*
Cc1cc(C)c2c(c1)/C(=N/NC(=O)c1ccc(O)cc1)CCC2 | 16.2%
CCOC(=O)C(NC(C)=O)C(=O)Nc1c(C)cccc1C (stereo not given) | 3.4%
CC(C)CCN(CCC(C)C)C(=O)Cc1c(O)c2ccccc2[nH]c1=O | 6.1%[57.5 µM]
CN1C/C(=N\S(=O)(=O)c2ccccc2)N(C)C1=O | 12.1%
Cc1cc(C)nc(S/C=C/C(=O)c2ccccc2F)n1 | 28.2µM*
COc1ccc(-c2cn3c(C)c(C(=O)Nc4cc(NC(C)=O)ccc4OC)sc3n2)cc1 | 11.9%
CN(C)CCOC(c1ccccc1)c1ccccc1 | 14.1µM*!
CC(Nc1ncnc2nc[nH]c12)c1ccccc1 (stereo not given) | 1.3%
OCC1(CCOc2ccccc2)CCN(Cc2ccc3c(c2)OCCO3)CC1 | 4.5%
Cc1cccc2c(Cl)cc(=O)[nH]c12 | 4.0%
O=C(Nc1ccc(N2CCOCC2)nc1)c1cccs1 | 6.4%
O=C(COC(=O)/C=C/c1ccc(Cl)cc1)NCCN1C(=O)CSC1=O | -11.9%
CCN1/C(=C/C(C)=C/c2sc3ccccc3[n+]2CC)Sc2ccccc21 | 17.8µM*
Cc1ccc(/C=C2\C(=O)Nc3ccccc32)o1 | 4.0%
CN(C)c1ccc(NC(=S)c2ccccn2)cc1 | 20µM*
CC(=O)Nc1ccc(-c2csc(Nc3ccc(Cl)cn3)n2)cc1 | 1.0%
CS(=O)(=O)Oc1ccc2c(c1)O/C(=C\C=C\c1ccccc1)C2=O | 7.94µM*
